FLuc inh – Firefly luciferase inhibition profiling of diverse chemical library using quantitative high-throughput screening; 2.5% of 76,000 active; purified P. pyralis luciferase, luminescence, biochemical; AID 1347043, 2019; Luciferin 4-monooxygenase (Photinus pyralis), P08659; Potency, µM (doses to about 115 µM), most hits filed as inhibitors; further: nearly all actives have a fitted effect of over 65% in size
Target sequence (P08659 whole entry, looked up): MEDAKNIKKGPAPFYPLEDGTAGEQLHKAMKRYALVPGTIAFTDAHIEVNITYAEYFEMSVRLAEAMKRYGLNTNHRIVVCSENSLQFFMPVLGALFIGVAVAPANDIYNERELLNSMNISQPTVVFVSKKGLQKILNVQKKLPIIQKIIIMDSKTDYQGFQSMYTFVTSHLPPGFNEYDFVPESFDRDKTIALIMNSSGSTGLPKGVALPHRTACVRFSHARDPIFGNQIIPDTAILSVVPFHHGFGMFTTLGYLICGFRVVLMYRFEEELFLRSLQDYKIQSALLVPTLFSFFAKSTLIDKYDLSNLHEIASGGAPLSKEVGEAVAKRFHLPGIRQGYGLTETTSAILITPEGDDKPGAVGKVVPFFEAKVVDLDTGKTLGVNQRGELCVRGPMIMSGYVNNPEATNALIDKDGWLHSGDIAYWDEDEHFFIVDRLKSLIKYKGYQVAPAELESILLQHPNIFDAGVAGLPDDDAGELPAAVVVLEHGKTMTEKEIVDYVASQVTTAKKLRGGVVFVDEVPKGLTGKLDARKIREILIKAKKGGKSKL
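Luminescence read by CCD imager after adding enzyme (10nM final) to wells holding compound, titrated in qHTS. Substrates 10uM each D-luciferin and ATP; buffer 50mM Tris acetate pH 7.5, 10mM Mg acetate, Tween-20, BSA.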
NPR1 antag – Natriuretic polypeptide receptor (hNpr1) antagonism - Primary qHTS | Atrial natriuretic peptide receptor 1 (Homo sapiens), P16066 | HEK293 hNpr1 GloSensor cGMP, ANP-stimulated luminescence | Potency, µM (doses to about 46.3 µM), for the others: at the top dose activity change, negative = inhibition, most hits filed as inhibitors | 1.6% of 76,000 active | AID 1347048, 2019; calls by dose curve; further: nearly all actives have a fitted effect of over 60% in size
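HEK293 cells stably expressing human Npr1 and cGMP GloSensor pGS-40F, loaded 2 h with 2% GloSensor reagent, given compound 30 min at room temperature. Luminescence read before and 20 min after 0.1 nM hNppA.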
3T3 cytotox – Cytotoxic Profiling in NIH 3T3 Cell Line of Diverse Libraries Using Quantitative High-Throughput Screening | 4.3% of 94,000 active | NIH 3T3 viability, CellTiter-Glo ATP luminescence, 48-72 h | Potency, µM (highest dose often 96.7 µM), inactives show top-dose activity change, negative = cytotoxicity, most hits filed as inhibitors | AID 1345082, 2018; further: nearly all actives have a fitted effect of over 55% in size
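Cytotoxicity was measured by CellTiter-Glo ATP luminescence after 48 or 72 h compound exposure at 37 °C. Mouse NIH 3T3 fibroblasts were seeded at 400 cells/well and dosed by 23 nL pin transfer.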
HEK293 tox – Cytotoxic Profiling in HEK 293 Cell Line of Diverse Libraries Using Quantitative High-Throughput Screening; HEK 293 viability, ATP luminescence (CellTiter-Glo), 48-72 h; Potency, µM (highest dose often 115 µM), for the others: at the top dose activity change, negative = cytotoxicity, most hits filed as inhibitors; 6.6% of 94,000 active; AID 1345083, 2018; further: nearly all actives have a fitted effect of over 60% in size
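Cytotoxicity was scored by loss of ATP-coupled luminescence (CellTiter-Glo) in HEK 293 cells. Compound treatment ran 48 or 72 hr at 37 degree Celsius, 5% CO2, 95% humidity.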
The depositor's hits bear a star; i = inactive; ? = inconclusive; . = no result shown; [ ] = remark or other dose. Rows were chosen to be rich in hits. Some 11% of all compounds tested hit in one or more screens of this group. Unless noted, the call rests on the fitted dose curve; in most records, active means well fitted curve in the direction sought with a large enough effect; inconclusive means small, poorly fitted or top-dose-only effect, or another doubt; inactive means no such curve, though single readings can be large; an effect the other way counts as inactive or inconclusive. On the % scale 0 is the no-effect control and ±100 the full control effect; potency means the concentration at half of the fitted maximal effect.

SMILES | FLuc inh | NPR1 antag | 3T3 cytotox | HEK293 tox
O=C1CO[C@H]2CCN(Cc3c[nH]c4ccccc34)CC[C@@H]2N1Cc1ccccc1 | i | -4%[70.6 µM] | 89µM* | ?
CC(C(=O)N1Cc2c(C(=O)N3CCCC3)nn(C)c2C1)c1ccccc1 (centres undefined) | . | . | -23% | 0%
O=C(c1ccccc1OCC1CCCN(C(=O)C2CCCC2)C1)N1CCOCC1 (centres undefined) | . | . | -24% | -4%
Cc1noc(C)c1-c1cc2cc(CO)oc2c(-c2ccc(F)c(Cl)c2)n1 | i | -23%[70.6 µM] | 22µM* | 50µM*
CN1C(=O)c2cccn2CC1C(=O)N1CCN(c2ccccn2)CC1 (centres undefined) | . | . | 0% | -2%
CCCc1ccc([S+](=O)([O-])N2CCC3(CC2)[C@H](C(=O)OCC)[C@@H](O)C(=O)N3C)cc1 | . | . | ? | -30%
CC(C)CN[C@H]1[C@H](O)[C@@H](N2CCC(Cc3ccccc3)CC2)[C@@H]2OC[C@H]1O2 | i | 3%[70.6 µM] | ? | ?
COc1ccccc1-c1ccc(CN2CCC(NC(=O)Nc3ccccc3F)C2)cc1 (centres undefined) | . | . | 16µM* | 28µM*
COc1ccc(C(=O)NCCC2CCN(C(=O)Nc3ccc(C)cc3)CC2)cc1 | ? | -21% | -21% | 2%
CCOC(=O)C1CCN(C(=O)c2cn3ccnc(-c4ccc(OC)cc4)c3n2)CC1 | i | -21% | ? | 79µM*
CCCn1c(C)cnc1CC1CCN(C(=O)CCC2CCCC2)C1 (centres undefined) | . | . | -5% | -21%
COCCn1ncc(N2CCCC(CC(=O)N3CCCN(C)CC3)C2)cc1=O (centres undefined) | . | . | -21% | -7%
CCCN1CCC2(CCN([S+](=O)([O-])c3cccs3)CC2)Oc2ccccc21 | i | -3% | ? | 45µM*
COc1ccc(Cn2c(-c3ccc(Cl)cc3)nc(C)c(CCO)c2=O)cc1F | i | 0% | ? | 45µM*
COCCN1C(=O)[C@@H]2C[C@@H](CN2Cc2ccc(C(F)(F)F)cc2)Oc2ccccc21 | i | -2%[70.6 µM] | ? | 79µM*
CC1(c2ccccc2)N(Cc2ccccc2F)C(=O)OC12CCN(C(=O)CN1CCOCC1)CC2 (centres undefined) | i | 3% | 22µM* | 4%
CSc1ccc(-c2cccc(CN)c2)cc1 | . | . | 25µM* | ?
NC(=O)c1ccc(-c2nc3c([nH]2)CN(c2ncnc4ccsc24)CC3)cc1 | i | -16% | -10% | 32µM*
CC1=C[C@@H](CNC(=O)c2cnccn2)[C@H](C(C)C)C[C@H]1Cc1nc2ccc(C)cc2[nH]1 | i | ? | ? | 32µM*
CCC1=Nc2cc(C(=O)NCc3ccc(F)cc3)ccc2Sc2ccc(C)cc21 | i | 1% | ? | ?
COc1ccc(-c2cnc3[nH]cc(CC(=O)NCc4cccnc4)c3c2)cn1 | ? | 4%[70.6 µM] | 79µM* | ?
O=C1NC(=NC2CCCC2)C2(CCN(CC3CCCCC3)C2)N1c1cc(F)cc(F)c1 (centres undefined) | . | . | ? | 35µM*
O=c1cc(-c2ccccn2)oc2c(-c3cn[nH]c3)nccc12 | i | -1%[70.6 µM] | 11µM* | ?
COc1ccc(NC(=O)C2CCN(C(=O)c3ncn4c3COC(c3ccc(F)cc3)C4)CC2)cc1F (centres undefined) | ? | -2% | 0% | -8%
COC(=O)c1ccc(COC[C@@H]2CN(C(C)C)S(=O)(=O)[C@H]2c2ccccc2)cc1 | . | . | ? | 40µM*
SMILES | FLuc inh | NPR1 antag | 3T3 cytotox | HEK293 tox
N#Cc1ccccc1CN1CCCCCCNC(=O)[C@@H]2C[C@@H](C(=O)N3CCc4ccccc4C3)C[C@@H]21 | i | -19% | ? | ?
Cc1ccc(CN2CCOC[C@H]2c2ncc(C(C)(C)C)[nH]2)cc1 | i | -15%[70.6 µM] | 100µM* | 112µM*
CCC1=C(C(=O)OC)C(c2cccc(C)c2)N2C(CC(=O)Nc3ccc(OC)cc3)=CSC2=N1 (centres undefined) | i | -13% | ? | 40µM*
COc1ccc(Nc2cnc3ccc(-c4ccc(F)cc4)nn23)cc1OC | ? | -3%[70.6 µM] | ? | ?
Cc1nn(-c2cccc(Br)c2)c(C)c1[C@@H]1C=C[C@@H](NS(C)(=O)=O)C1 | 56µM* | ? | ? | ?
CC(C)C(=O)N1CCC(Cc2noc(-c3ccccc3)n2)C1 (centres undefined) | ? | -18% | -24% | -28%
CCC(C)NC(=O)N1CC(Oc2ccccc2-c2nc(-c3ccccc3)no2)C1 (centres undefined) | ? | -4% | 35µM* | ?
CC(C)(C)c1nnc2ccc(C(=O)NCCc3ccccc3)cn12 | . | . | ? | 0%[172 µM]
O=C(c1ccncc1)N1CC2CCC(C1)N2Cc1ccc(-c2cccnc2)cc1 | i | ? | ? | ?
Cc1ccc(C(=O)Nc2ccc3c(N4CCOCC4)ncnc3c2)cc1F | ? | -11% | 11µM* | ?
CC(C)(C)C1CCC2(CC1)NC(=O)N(CC(=O)Nc1ccc3c(c1)OCCO3)C2=O (centres undefined) | ? | 0% | 28µM* | ?
Cc1nn(Cc2ccccc2)c(C)c1[C@@H]1C=C[C@@H](NC(=O)CCC(=O)O)C1 | i | -9%[70.6 µM] | -36%[174 µM] | -10%[172 µM]
Cc1nn(C)c(C)c1S(=O)(=O)N1CCCC(C(=O)N2CCCn3nc(-c4ccc(F)cc4)cc3C2)C1 (centres undefined) | . | . | ? | 32µM*
CCCCCC(=O)N1CC(=O)N(CCCc2ccccc2)CC(O)C1 (centres undefined) | . | . | -19% | ?
Cc1ccc(CNC(=O)N2CCC3(CC2)CC(C(=O)N2CCOCC2)N(C)C3)cc1 (centres undefined) | i | -7% | -22% | -5%
O=C(NCc1cccc(F)c1)C1CCCN(Cc2cccc(-c3ccc(F)cc3F)c2)C1 (centres undefined) | . | . | 35µM* | 45µM*
Cc1cc(=O)n(CC(=O)Nc2ccc(Cl)cc2)c(N2CCC(C)CC2)n1 | i | -19% | ? | 40µM*
Cc1ccc(C2Cn3nnc(C(=O)N4CCC(C(=O)NCc5cccc(Cl)c5)CC4)c3CO2)cc1 (centres undefined) | 22µM* | -7% | -22% | -16%
Cc1cc(C(=O)N2CC(Oc3ccc(-c4nc(-c5ccccc5)no4)cc3)C2)n(C)n1 | ? | 5.6µM* | ? | 11µM*
CN1CCC(NC(=O)C2(C)CN(Cc3ccccc3)Cc3ccc(Nc4ccccc4)nc32)CC1 (centres undefined) | i | -3% | 16µM* | 18µM*
O=C(Nc1ccc(F)cc1)c1ccc2c(c1)OCCN(C1CCC1)C2 | 45µM* | -18%[70.6 µM] | ? | ?
COC[C@H]1CCCN1[C@@H]1[C@H](O)[C@H](CO)O[C@@H]1CN(Cc1ccc(F)cc1)Cc1ccc(F)cc1 | i | 0% | ? | ?
CC1=C[C@@H](CNCc2cccnc2)[C@H](C(C)C)C[C@H]1Cc1nnc(-c2ccncc2)o1 | i | -15%[70.6 µM] | ? | ?

Screens as filed in PubChem.
